# Records with an inconclusive call do not appear. Entries that show only a call come without a potency. Calls of active or inactive are those of the source. Calls come from the whole dose curve; as a rule, active = well fitted curve in either direction with a large enough effect; inconclusive = small, poorly fitted or top-dose-only effect; inactive = no such curve, though single readings can be large or run the other way.
# Target: Lysosomal alpha-glucosidase (Homo sapiens) (UniProt P10253)
# Assay: Confirmation of Inhibitors and Activators of Purified Human alpha-Glucosidase Using an Alternate Red Fluorescent Susbtrate
# Conditions: purified enzyme, red fluorogenic substrate; series mostly up to 63.4 µM
# How it was run: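 Concentration series tested against 4 nM purified human enzyme, pH 5.0 citrate buffer with Tween-20; 400 uM resorufin glycoside substrate, 20 min room temperature, NaOH/glycine stop. Fluorescence normalized to no-enzyme and full-activity controls; Hill-equation AC50.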
row,Compound,Potency
1,CC(=O)c1ccc(N2CCN(S(=O)(=O)c3ccc4c(c3)n(C)c(=O)n4C)CC2)cc1,inactive
2,OCC1NCC(O)C(O)C1O (centres undefined),inactive
3,O=S(=O)(c1ccc(Cl)cc1)N1CCN(c2nc(Nc3cc(Cl)ccc3O)nc3ccccc23)CC1,inactive
4,Cc1nc(N=Nc2cc(S(=O)(=O)O)c3cc([N+](=O)[O-])cc(S(=O)(=O)O)c3c2)c(COP(=O)(O)O)c(C=O)c1O,inactive
5,O=C1Cc2cc(S(=O)(=O)N3CCNCC3)ccc2N1,inactive
6,CCCN1CNc2c(c(=O)[nH]c(=S)n2CCc2cccs2)C1,7.94 µM (active)
7,CCCN1CNc2c(c(=O)[nH]c(=S)n2CCc2cc(OC)ccc2OC)C1,6.31 µM (active)
8,COc1ccc(CCn2c3c(c(=O)[nH]c2=S)CN(Cc2ccccc2)CN3)cc1OC,1.78 µM (active)
9,CCCN1CNc2c(c(=O)[nH]c(=O)n2CCc2ccc(OC)c(OC)c2)C1,14.1 µM (active)

# Reference: PubChem BioAssay AID2110 (National Center for Advancing Translational Sciences (NCATS), 2009)
